Epigenetic mod: epigenetic GFP locus derepression in mouse cells; AID 597; Potency, µM (top dose mostly 46.1 µM); hit rate 0.09% among 68,000; mouse C127i GFP locus derepression, cytometry, 30 h
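Derepression screen: silenced CMV-GFP reporter in murine C127i cells, 30 h compound incubation at 37 C, washed cells imaged by laser-scanning cytometer to enumerate GFP-expressing objects of 20 to 120 um.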
15-hLO-2 inh: inhibitors of human 15-lipoxygenase 2 (ALOX15B). purified 15hLO-2, xylenol orange hydroperoxide absorbance. Potency, µM (doses to about 57.1 µM), actives largely listed as inhibitors. hit rate 0.56% among 110,000; further: nearly all actives have a fitted effect of over 60% in size
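Purified human 15hLO-2 (50 nM) preincubated 15 min with compound, then 45 uM arachidonic acid for 90 min at RT in 25 mM Hepes pH 7.5, 0.01% Triton X-100. Hydroperoxide detected by Fe-xylenol orange; 573/405 nm absorbance ratio.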
Ub-GFP proteasome: ubiquitin-GFP accumulation via proteasome inhibition; Ubiquitin-GFP reporter cells, proteasome inhibition, GFP fluorescence; response scale: untreated = 0%, 10 µM MG-132 = 100%; Potency, µM (doses to about 45.9 µM), most hits filed as activators; 67,000 tested, under 10 active; active means well fitted activation curve with a large enough effect, not every such curve was filed as active; inconclusive means small, poorly fitted or top-dose-only effect, or another doubt; inactive means no such curve, though single readings can be large or run the other way
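U2OS cells stably expressing ubiquitin(G76V)-GFP, seeded overnight in 0.5% FBS medium, were exposed to compounds (qHTS, 46 uM to 2.9 nM) for 4 hr at 37 °C. GFP-positive cells were counted by laser cytometry (488 ex/515 em), normalized between basal and 10 uM MG-132.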
Tau filament bind: tau filament binding; P10636; hit rate 2% among 71,000; Potency, µM (doses to about 57.1 µM); recombinant tau filaments, thioflavin S fluorescence, 15 h; filaments grown with octadecylsulfate alongside compound;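 further: actives lower thioflavin S fluorescence by blocking filaments or displacing dye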
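ThS-based fibril read: tau 1 uM final, inducer ODS 30 uM final, 37 C for 15 h, ex 450/em 510 nm.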
HBB splicing: modulators of hemoglobin beta chain splicing. HBB splicing reporter cell assay, activation; EGFP reporter with mutant IVS2-654 intron; response scale: normalised to 500 nM splice-correcting PNA. Potency, µM (top dose mostly 46.1 µM), usual class: activators. hit rate 0.06% among 65,000
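HeLa cells stably expressing EGFP interrupted by mutant beta-globin intron 2 (IVS2-654), 500/well in 2% FCS. Treated with compound for 2 days at 37C. Splicing correction scored as total well GFP intensity (488 nm excitation, 500-520 nm emission); 500 nM antisense PNA served as control.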
ALOX15 inhib: 15-hLO (ALOX15) enzyme inhibition; P16050; purified 15hLO-1, xylenol orange hydroperoxide absorbance; Potency, µM (top dose mostly 57.1 µM), actives largely listed as inhibitors; hit rate 1.4% among 74,000; AID 887; further: nearly all actives have a fitted effect of over 55% in size
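Compounds were preincubated 15 min at room temperature with 40 nM purified human enzyme (25 mM Hepes pH 7.5, 0.01% Triton X-100); 50 uM arachidonic acid reacted 6 min. Fe-xylenol orange detection, 30 min, absorbance ratio 573/405 nm.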
A number is an active result; i = inactive; ? = inconclusive; nt = not tested or not shown; [ ] = dose if it differs, or a comment. In the library only some 2.3% were active in any assay of this set; here they are far more common. Unless noted, the call rests on the fitted dose curve; in most records, active means well fitted curve in the direction sought with a large enough effect; inconclusive means small, poorly fitted or top-dose-only effect, or another doubt; inactive means no such curve, though single readings can be large; an effect the other way counts as inactive or inconclusive.

SMILES | Epigenetic mod | 15-hLO-2 inh | Ub-GFP proteasome | Tau filament bind | HBB splicing | ALOX15 inhib
C[C@H](CC(C#N)(c1ccccc1)c1ccccc1)N1CCCCC1 | i[9.22 µM] | i[11.4 µM] | i[9.17 µM] | i[11.4 µM] | i[9.22 µM] | i[11.4 µM]
[Cd+2].[Cl-].[Cl-] | nt | nt | nt | i | i | 12.6µM
COC(=O)c1c(C)ccc2c(O)c3c(cc12)C(=O)c1c2c(cc(O)c1C3=O)[C@@]1(C)O[C@@](C)(O2)[C@@H](O)[C@H](N(C)C)[C@H]1O | i[9.22 µM] | i[11.4 µM] | i[9.17 µM] | 3.98µM | i[9.22 µM] | ?
COc1cc2c(cc1OC)[C@]13CCN4CC5=CCO[C@@H]6CC(=O)N2[C@@H]1[C@H]6[C@@H]5C[C@H]43 | i[9.22 µM] | nt | i | ? | nt | nt
CN1C[C@H](C(=O)N[C@]2(C)O[C@@]3(O)[C@H]4CCCN4C(=O)[C@H](Cc4ccccc4)N3C2=O)C[C@H]2c3cccc4[nH]cc(c34)C[C@@H]21 | i | i | i | ? | nt | 12.6µM
O=[As](O)(O)c1ccc(Cc2ccc([As](=O)(O)O)cc2)cc1 | ? | 3.16µM | i[9.17 µM] | i[11.4 µM] | i[9.22 µM] | ?
Nc1ccc([As](=O)(O)O)cc1 | nt | nt | nt | nt | nt | i
COc1ccc2c(c1O)-c1cccc3c1[C@H](C2)N(C)CC3 | i | i | i | i | i | i
C=CC1CC=CCC1 (centres undefined) | nt | i | nt | i | i | 31.6µM
CCCN1CCc2cccc3c2[C@@H]1Cc1ccc(O)c(O)c1-3 | i | ? | i | i | i | ?
CC(C)[C@@]1(NC(=O)[C@@H]2C[C@H]3c4cccc5[nH]cc(c45)C[C@@H]3N(C)C2)O[C@@]2(O)[C@H]3CCCN3C(=O)[C@H](Cc3ccccc3)N2C1=O | i | i | i | ? | nt | ?
CN1C[C@H](C(=O)N[C@]2(C)O[C@@]3(O)[C@@H]4CCCN4C(=O)[C@H](Cc4ccccc4)N3C2=O)C=C2c3cccc4[nH]cc(c34)C[C@H]21 | nt | i | nt | i | i | 2.51µM
COc1ccc2c(c[n+](C)c3c4cc5c(cc4ccc23)OCO5)c1OC | i | 12.6µM | i | 31.6µM | i | ?
c1ccc2c(c1)Sc1ccccc1N2C[C@H]1CN2CCC1CC2 | i[9.22 µM] | i[11.4 µM] | i[9.17 µM] | 1.58µM | i[9.22 µM] | i[11.4 µM]
O=c1c2ccccc2nc(N2CCCC2)n1-c1ccccc1 | nt | i | nt | nt | nt | nt
COc1ccc(N2CCN(CCCN)CC2)cc1 | i | nt | i | 20µM | i | i
CCSCC[C@H](N)C(=O)O | i[9.22 µM] | i[11.4 µM] | i[9.17 µM] | i[11.4 µM] | i[9.22 µM] | i[11.4 µM]
O=C1C=CC(=O)C(Cl)=C1 | nt | 11.2µM | nt | nt | nt | nt
CN(C)CCCNc1c2c(nc3ccc(Cl)cc13)CCCC2 | i[9.22 µM] | i[11.4 µM] | i[9.17 µM] | i[11.4 µM] | i[9.22 µM] | i[11.4 µM]
COc1ccc2c(c1OC)CN1CCc3cc4c(cc3[C@H]1C2)OCO4 | i | i | i | i | i | i
COc1cccc2c1C(=O)c1c(O)c3c(c(O)c1C2=O)C[C@](O)(/C(C)=N\O)C[C@@H]3O[C@H]1C[C@H](N)[C@@H](O)[C@H](C)O1 | i[9.22 µM] | i[11.4 µM] | i[9.17 µM] | 1.58µM | i[9.22 µM] | i[11.4 µM]
CC[N+](CC)(CCCNC1=CC(=O)C(NCCC[N+](CC)(CC)Cc2ccccc2)=CC1=O)Cc1ccccc1 | i | i | i | 31.6µM | nt | i
O=c1c2ccccc2[se]n1-c1ccccc1 | i | 0.631µM | i | i | i | 0.398µM
CCN1C[C@@]2(COC(=O)c3ccccc3N3C(=O)C[C@H](C)C3=O)CC[C@H](OC)[C@@]34[C@@H]5CC6[C@@H](OC)C[C@@](O)([C@H]5[C@H]6OC)C(O)([C@@H]13)[C@@H](OC)[C@H]24 | i[9.22 µM] | nt | i | i | nt | nt
CN1CCC[C@@H]1c1cccnc1.O=C(O)c1ccccc1O.O=C([OH2+])c1ccccc1O.O=C([OH2+])c1ccccc1O.O=C([OH2+])c1ccccc1O.[Cu] | i[9.22 µM] | ? | i[9.17 µM] | i[11.4 µM] | i[9.22 µM] | 2.51µM
COP(=S)(OC)SCn1nnc2ccccc2c1=O | nt | i | nt | nt | i | 12.6µM
CN1CCC[C@H]1c1cccnc1 | nt | i | nt | i | i | i
CN1CCN(c2ccc3nc(-c4ccc5nc(-c6ccc(O)cc6)[nH]c5c4)[nH]c3c2)CC1 | i[9.22 µM] | i[11.4 µM] | i[9.17 µM] | i[11.4 µM] | i[9.22 µM] | i[11.4 µM]
CC[C@@H]1CN2CC[C@@H]1C[C@H]2[C@@H](O)c1ccnc2ccc(OC)cc12 | i[9.22 µM] | nt | i | ? | nt | nt
O=C1C=CC(=O)C=C1 | i | i | i | i | i | i
